Bioassay records as filed in PubChem BioAssay.
D2 PAM-1: D2 dopamine receptor (human) potentiation; P14416; HEK293 T-REx D2, calcium flux, EC20 dopamine potentiation; potentiation, % at 10 µM; 340,000 compounds, 0.34% hits; AID 485347;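 active means potentiation over 3 SD above the plate norm, cut at about 30% in these data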; further: 0% is about no effect
Target sequence (P14416 whole entry, looked up): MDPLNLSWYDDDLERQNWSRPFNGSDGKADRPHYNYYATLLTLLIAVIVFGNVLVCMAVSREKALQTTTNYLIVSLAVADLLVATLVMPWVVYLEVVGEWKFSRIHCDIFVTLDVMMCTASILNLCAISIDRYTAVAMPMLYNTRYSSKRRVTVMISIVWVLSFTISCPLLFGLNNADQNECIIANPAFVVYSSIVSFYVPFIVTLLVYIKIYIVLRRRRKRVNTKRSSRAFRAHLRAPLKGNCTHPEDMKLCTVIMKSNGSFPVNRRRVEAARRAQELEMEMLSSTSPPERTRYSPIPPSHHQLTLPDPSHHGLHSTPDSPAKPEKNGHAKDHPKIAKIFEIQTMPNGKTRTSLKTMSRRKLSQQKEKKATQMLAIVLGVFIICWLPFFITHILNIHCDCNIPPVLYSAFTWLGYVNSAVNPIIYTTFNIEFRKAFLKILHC
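Potentiation of an EC20 dopamine calcium response measured kinetically over 180 s, after a preceding 180 s compound-only read flagging agonists. Cells: inducible Hek293 Trex D2 line, 4000/well, cultured overnight at 30 C before dye loading.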
D2 ag-1: activates the human D2 dopamine receptor; P14416; DiscoveRx PathHunter D2 beta-arrestin, luminescence, 90 min; 100% = 57 uM dopamine signal; activation, % (concentration not given with the values); 360,000 compounds, 0.084% hits; AID 624465; in the data active means activation above about 40%
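DiscoveRx PathHunter D2 beta-arrestin cells (2,100/well) attached overnight, then compound-stimulated 90 min at 37 C in HBSS/10 mM HEPES/0.1% Tween-20 buffer; beta-galactosidase complementation read by luminescence after 1 h at ambient temperature. Dopamine 57 uM final (EC100) as control.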
D2 ag-2: agonists of human D2 dopamine receptor; P14416; HEK293 T-REx D2 cells, calcium flux agonist mode; activation, % at 2 µM; 340,000 compounds, 0.53% hits; AID 485358;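 active means activation over 3 SD above normal in the single-dose calcium agonist read, cut at about 30% in these data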; further: 0% is about no effect
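Tetracycline-induced HEK293 T-REx cells with force-coupled D2 receptor, plated overnight at 30 C, loaded with no-wash calcium dye. After a 10 s baseline, compound was pin-added and calcium flux read kinetically for 180 s; calcium rises flagged agonists.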
D2 PAM-2: human D2 receptor positive allosteric modulation | P14416 | DiscoveRx D2 beta-arrestin cells, luminescence, 90 min; 100% = 57 uM dopamine signal | potentiation, % (no concentration beside the values) | 360,000 compounds, 0.23% hits | AID 624464; in the data active means potentiation above about 50%
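PathHunter D2 cells, attached overnight at 37 deg C, received compound in DMSO plus dopamine at EC20 (50 nM final) for 90 min at 37 deg C. Beta-arrestin recruitment was read as luminescence after 1 h with detection reagent at ambient temperature.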
D2 antag: D2 dopamine receptor (human) antagonism | P14416 | HEK293 TREx D2 cells, calcium flux, dopamine EC80 | inhibition, % at 10 µM | 340,000 compounds, 2% hits | AID 485344; in the data active means inhibition above about 30%; inactive means below that, where a call was filed; further: 0% is about no effect
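Compounds are added to dye-loaded, induced HEK293 T-REx cells coupled to calcium release via D2; after a 3 min kinetic read an EC80 dopamine stimulus is given and fluorescence is recorded for 3 more min.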
Numbers without * were called inactive; . = not tested or not shown. Most compounds without a hit are left out; they make up all but 2.4% or so of the library.

SMILES	D2 PAM-1	D2 ag-1	D2 ag-2	D2 PAM-2	D2 antag
CCn1c(CN2CCCCC2)nc2cc(S(=O)(=O)N3CCCCC3)ccc21	-29	-4	-1	-15	55*
Cc1ccc(CNC(=O)C(=O)NCC(c2cccs2)S(=O)(=O)c2cccs2)cc1 (stereo not given)	.	.	0	.	.
CCc1cccc(CC)c1NC(=O)C(CC)n1nc(C)n2c(cc3cc(C)ccc32)c1=O (stereo not given)	6	.	.	.	.
CC(C)Nc1nc(Nc2ccc(Cl)cc2F)c2sccc2n1	.	-1	.	-13	.
COc1ccc(N/C(N)=N/c2nc(C)cc(C)n2)cc1	.	-2	.	-5	.
Cc1ccc(NCC(=O)N/N=C/c2ccncc2)cc1	4	-1	-2	-2	49*
O=[N+]([O-])c1ccccc1/C=C/CN1CCCCC1	-18	6	0	-20	36*
O=C(c1ccc2nc[nH]c2c1)N1CCc2ccccc2C1	-3	-3	-1	-8	35*
O=C(NC1CCN(Cc2ccccc2)CC1)c1ccccc1OCc1ccccc1	-19	-2	0	-22	86*
CC(C)OCCCNC(=O)Cc1ccc(F)cc1	-20	-1	1	-3	57*
O=S1(=O)CC(O)C(NCCO)C1 (stereo not given)	-2	1	1	-2	-48
CC1=C(C(=O)Nc2cccc(C)c2C)C2(CCCCC2)OC1=O	.	.	1	.	.
Cc1ccc(NC(=O)c2nnn(-c3ccc4c(c3)OCCO4)c2N)cc1	-14	1	1	3	60*
CCOC(=O)N1CCN(S(=O)(=O)CCNC(=O)c2ccc(F)cc2)CC1	6	-5	.	-1	-8
COc1ccc(C(CNC(=O)CSc2ccccc2F)N2CCOCC2)cc1 (stereo not given)	12	-1	2	-5	3
O=C(NNc1nc2ccc(F)cc2s1)c1cccc(F)c1	-14	6	5	-20	41*
C[C@@H]1C(=O)OC[C@H]1NC(=O)OCc1ccccc1	-7	-2	0	-16	6
O=Nc1c(O)c2ccccc2c2ccccc12	.	11	.	67*	.
COc1cccc(-c2nc(CS(=O)(=O)CC(=O)NC3CC3)c(C)o2)c1	-1	-2	0	-6	-7
CCOC(=O)C1CCCN(C(=O)c2cc(-c3ccncc3)nc3ccccc23)C1 (stereo not given)	8	-4	0	9	-4
Clc1ccccc1CSc1nc2ccncc2[nH]1	-2	1	-1	-1	32*
CC(C)(C)n1nc2c(c1NC(=O)Cc1ccc(F)cc1)CSC2	3	-7	1	-8	35*
CC(=O)c1ccc(NC(=O)CSc2nnc(-c3ccncc3)n2-c2ccccc2)cc1	3	.	1	.	.
COc1ccccc1C(=O)N1CCN(Cc2nc3cc([N+](=O)[O-])ccc3n2C)CC1	-4	-4	0	-10	36*
COc1ccc(CCNC(=O)CSC2=NS(=O)(=O)c3cc(Cl)ccc3N2)cc1OC	-1	-5	0	1	0
SMILES	D2 PAM-1	D2 ag-1	D2 ag-2	D2 PAM-2	D2 antag
CCN(CC)S(=O)(=O)c1ccc(N2CCCC2)c(NC(=O)Cc2cc(OC)c(OC)c(OC)c2)c1	-4	1	-1	1	-6
C=CCc1cc(Cl)ccc1OCCNCCCOC	-33	-1	1	-16	37*
N#CCCn1cc(C(=O)CN2C(=O)C(=O)N(C3CCCC3)C2=O)c2ccccc21	4	-1	1	-18	-6
O=C(O)c1cccc(NC(=O)c2cccc(S(=O)(=O)N3CCc4ccccc4C3)c2)c1	-2	1	0	-9	6
O=C(NCCC1=CCCCC1)C1CCN(c2nnc(-n3cccc3)s2)CC1	-8	-4	0	-1	48*
O=S(=O)(Nc1c(O)ccc2ccccc12)c1ccccc1	.	42*	.	14	.
COc1ccc2nc(-c3ccccc3)nc(SC)c2c1	.	0	.	.	.
CCC1NC(=O)c2cccnc2-n2c1nc1ccc(F)cc1c2=O (stereo not given)	.	-10	.	1	.
O=C(O)CC1S/C(=N\N=C2CCCCCCC2)N(c2ccccc2)C1=O (stereo not given)	1	1	0	0	-3
COc1cccc(C(=O)Nc2nnc(SCC(=O)Nc3ccc(NC(C)=O)cc3)s2)c1	5	0	-1	-4	0
COc1cc(OC)cc(C(=O)NC(=S)Nc2nc(-c3cc4ccccc4o3)cs2)c1	-9	-2	0	-25	-2
C=CCc1ccccc1OCCNCCCOC	-22	-6	0	-32	69*
CCc1ccc(C(c2ccccc2)c2c[nH]c3ccc(C)cc23)s1 (stereo not given)	-4	.	0	.	.
COc1ccc(C2CC(O)(c3ccccc3)Oc3c(C)ccc(C)c32)cc1 (stereo not given)	21	-4	1	-3	4
COc1ccc(-c2nc(NC(=O)c3[nH]c(C)c(C(C)=O)c3C)sc2C)cc1	31*	2	1	0	-4
Cc1cc(C)n(C(=O)CNc2cccc(Cl)c2C)n1	-2	-1	0	-23	-3
CCC(C)(C)n1nnnc1C(c1ccccc1)N1CCc2ccccc2C1 (stereo not given)	9	1	-1	-7	3
N/C(Cc1ccc([N+](=O)[O-])cc1)=N\OC(=O)c1cccc(Br)c1	-1	63*	-2	24	-10
O=c1[nH]cnc2c1ncn2[C@@H]1C[C@@H](O)[C@H](CO)O1	10	-6	1	0	38*
CC1CCc2cc(F)ccc2N1S(=O)(=O)c1ccc(Cl)nc1 (stereo not given)	-6	0	-1	2	35*
O=C(c1ccco1)N1CCN(C(c2ccccn2)c2nnnn2C2CCCC2)CC1 (stereo not given)	35*	-1	0	7	-13
CCN1CCN(Cc2ccc(OCc3ccccc3)cc2)CC1	32*	-3	-2	-11	-13
Cc1cc(C)nc(SCCCNCc2ccc(Br)cc2)n1	-29	-2	1	-8	59*
CCCCN(C)CCNC(=O)c1cc2c(-c3ccccc3F)nn(C)c2s1	-16	3	32*	-13	24
Cc1ccc([N+](=O)[O-])c(NC(=O)COC(=O)C2CC3CCCC(C2)C3=O)c1C (stereo not given)	-4	-1	0	-11	36*
Cc1ccccc1N(C(=O)c1ccccn1)C(C(=O)NCc1ccccc1)c1cccnc1 (stereo not given)	36*	0	.	-3	.
CCSc1nnc(NC(=O)c2cnccn2)s1	-2	0	0	-1	12
